# Structures can show the parent of a compound that is named as a salt. ± gives the standard deviation of the averaged measurements.
# Test system: E. coli TESEC Mtb Alr
# Experiment: growth (OD600 after 10 h); higher = more growth (less inhibition)
# Conditions: compound 0.1 mM
# Description: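 TESEC Mtb Alr E. coli, or the Alr+ wild-type control, in 384-well plates with Prestwick library compounds at 0.1 mM and 1% DMSO, across arabinose induction levels of 1E3 to 1E7 nM. Growth is read as OD600 after 10 h at 37 °C in triplicate biological replicates.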
# [1] = arabinose 1000 nM, raw OD600 reference: median of DMSO wells 0.294, cell-free background 0.041
# [2] = arabinose 10000 nM, raw OD600 reference: median of DMSO wells 0.264, cell-free background 0.041
# [3] = arabinose 100000 nM, raw OD600 reference: median of DMSO wells 0.201, cell-free background 0.041
# [4] = arabinose 1000000 nM, raw OD600 reference: median of DMSO wells 0.193, cell-free background 0.041
# [5] = arabinose 10000000 nM, raw OD600 reference: median of DMSO wells 0.146, cell-free background 0.041
Compound,growth [1],growth [2],growth [3],growth [4],growth [5]
C#C[C@]1(O)CC[C@H]2[C@@H]3[C@H](C)CC4=C(CCC(=O)C4)[C@H]3CC[C@@]21C [Tibolone],0.162 ± 0.017,0.155 ± 0.031,0.15 ± 0.021,0.0695 ± 0.00095,0.148 ± 0.0066
CC(=O)[C@@]1(O)CC[C@H]2[C@@H]3C[C@H](C)C4=CC(=O)C=C[C@]4(C)[C@@]3(F)[C@@H](O)C[C@@]21C [Fluorometholone],0.308 ± 0.011,0.248 ± 0.011,0.2 ± 0.018,0.13 ± 0.007,0.153 ± 0.0031
C[C@H](CCC(=O)O)[C@H]1CC[C@H]2[C@@H]3[C@@H](O)C[C@@H]4C[C@H](O)CC[C@]4(C)[C@H]3CC[C@]12C [Urosiol],0.279 ± 0.0063,0.188 ± 0.0089,0.188 ± 0.0055,0.1123 ± 0.00023,0.14 ± 0.0032
CC(CN(C)C)C(C)(O)Cc1ccc(Cl)cc1 (stereo not given) [Clobutinol hydrochloride],0.263 ± 0.018,0.265 ± 0.0075,0.197 ± 0.0069,0.181 ± 0.0066,0.142 ± 0.013
C=CC[N@@+]12CC[C@@]34c5ccccc5N5/C=C6/[C@H]7C[C@H]8[C@@]9(CC[N@@+]8(CC=C)C/C7=C/CO)c7ccccc7N(/C=C(/[C@@H](C[C@@H]31)/C(=C\CO)C2)[C@H]54)[C@@H]69 [Alcuronium chloride],0.255 ± 0.004,0.162 ± 0.0017,0.13 ± 0.0075,0.115 ± 0.0062,0.155 ± 0.0016
NCCCC[C@H](N[C@@H](CCc1ccccc1)C(=O)O)C(=O)N1CCC[C@H]1C(=O)O [Lisinopril],0.304 ± 0.0053,0.251 ± 0.0067,0.213 ± 0.0063,0.177 ± 0.0033,0.159 ± 0.0064
CC(C(=O)O)c1cccc(C(=O)c2ccccc2)c1 (stereo not given) [Ketoprofen],0.249 ± 0.014,0.271 ± 0.012,0.172 ± 0.012,0.191 ± 0.0088,0.145 ± 0.0059
O=C1C(=O)c2ccccc2C(O)=C1C1CCC(c2ccc(Cl)cc2)CC1 (stereo not given) [Atovaquone],0.2 ± 0.0057,0.182 ± 0.015,0.151 ± 0.015,0.105 ± 0.0069,0.133 ± 0.0044
